Source: PubChem BioAssay (Tox21)
Results filed as inconclusive are left out. Values without a mark were called inactive. Active and inactive are the calls of the source. The call rests on the fitted dose curve; in most records, active means well fitted cell-killing curve with a large enough effect in the repeat runs; inconclusive means weak or mixed curves, or effect the other way; inactive means flat fitted curve, though single readings scatter.

test: cAMP Responsive Elements (CRE) small molecule agonists, cell-based qHTS assay: qHTS cell viability counter screen (AID 2060914); conditions: CRE-bla HEK293T viability, CellTiter-Glo luminescence, 5 h; series mostly up to 92.4 µM; activity change, negative = cytotoxicity: at the top concentration; further: nearly all actives have a fitted effect of over 50% in size
How it was run: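 Cytotoxicity was measured as ATP luminescence (CellTiter-Glo, 30 min at room temperature) in the same wells as the CRE-bla FRET read-out. HEK293T CRE-bla cells had 3 h compound exposure at 37C/5% CO2.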
On the % scale 0 is the no-effect control and ±100 the full control effect.

Row | Compound | Potency | activity change, negative = cytotoxicity
1 | O=[N+]([O-])c1ccc(O)cc1 | inactive | –
2 | Cc1cc(C)n(CO)n1 | – | -1.09%
3 | Nc1cc(C(Cl)=C(Cl)Cl)c(S(N)(=O)=O)cc1S(N)(=O)=O | – | 1.28% [at 42.5 µM]
4 | NC1=NCC2c3ccccc3Cc3ccccc3N12 (stereo unspecified) | – | -15.3% [at 42.5 µM]
5 | CC(S)C(=O)NCC(=O)O (stereo unspecified) | – | 10.7% [at 42.5 µM]
6 | CC(O)COc1ccccc1 (stereo unspecified) | inactive | –
7 | CC1(C)O[C@@H]2C[C@H]3[C@@H]4CCC5=CC(=O)CC[C@]5(C)[C@@]4(F)[C@@H](O)C[C@]3(C)[C@]2(C(=O)CCl)O1 | – | 6.6% [at 42.5 µM]
8 | COc1nc(C)nc(NC(=O)NS(=O)(=O)c2ccccc2OCCCl)n1 | – | 4.66%
9 | CNS(=O)(=O)c1cc(C(=O)N2CCC(CCN3C4CCC3CC(n3c(C)nc5ccccc53)C4)(c3cccc(F)c3)CC2)c(Cl)cc1F (stereo unspecified) | – | 2.88%
10 | CC(=O)N(O)CCCCCNC(=O)CCC(=O)N(O)CCCCCNC(=O)CCC(=O)N(O)CCCCCN | – | -7.84% [at 42.5 µM]
11 | OCCOCCN1CCN(C2=Nc3ccccc3Sc3ccccc32)CC1 | inactive | –
12 | O=C(OC(=O)c1ccccc1)c1ccccc1 | – | 0.369%
13 | O=c1n(CCCN2CCN(c3cccc(Cl)c3)CC2)nc2ccccn12 | inactive | –
14 | CC/C(=C(/CC)c1ccc(O)cc1)c1ccc(O)cc1 | inactive | –
15 | CCc1c(C)cc(N)c(CC)c1N | – | 4.1%
16 | COC(=O)c1cc(Cl)ccc1NS(=O)(=O)C(F)(F)F | – | -0.91% [at 42.5 µM]
17 | CCCC(C)C | – | 2.98%
18 | CC12CC3CC(C)(C1)CC(N)(C3)C2 | – | 0.0627% [at 42.5 µM]
19 | CC(COC(=O)c1ccccc1)OC(=O)c1ccccc1 (stereo unspecified) | – | 0.0915%
20 | CC(=O)Nc1ccc(C)c(Cl)c1 | – | -2.66%
21 | O=P(O)(O)OCC(O)CO (stereo unspecified) | – | 2.45% [at 42.5 µM]
